# Screening data as filed in PubChem.
# An excerpt weighted towards active compounds, which were near 3.6% of everything screened.
# Rango complex inh: prevents formation of the Rango-importin beta complex; AID 540263; hit rate 0.031% among 340,000; Potency, µM (highest dose often 92.2 µM), for inactives: at the highest dose inhibition of complex formation; Rango CFP/YFP FRET sensor + importin beta, 45 min; calls by dose curve;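 further: potency means the concentration at half of the fitted maximal effect; 0% = DMSO wells and 100% = buffer wells lacking importin beta; nearly all actives have a fitted effect of over 15% in size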
#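 FRET biosensor Rango (snurportin 1 IBB between N-terminal EYFP and C-terminal Cerulean), 50 nM in PBS/1 mM DTT/0.02% Tween-20/0.1% BSA, preincubated 5 min RT with compound; 0.125 microM importin beta added, 45 min RT, CFP/YFP FRET ratio read.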
# Rango release inh: inhibition of RanGTP-driven Rango-importin beta dissociation; Potency, µM (series often up to 46.1 µM), inactives show top-dose activity change, negative = inhibition; Biochemical FRET Rango-importin beta, RanGTP-induced dissociation; AID 540253; hit rate 0.071% among 340,000; calls by dose curve; further: potency means the concentration at half of the fitted maximal effect; % of control where 0% means no effect; nearly all actives have a fitted effect of over 45% in size
#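 Quantitative HTS using a FRET biosensor: 0.1 uM Rango, 0.25 uM importin beta, 0.6 uM Ran, 2 mM GTP, 0.2 uM RCC1 final, PBS with DTT, Tween-20 and BSA. Post-read taken 45 min after Ran addition.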
# PLK1 PBD inh: inhibitors of human PLK1 polo-box domain binding | Plk1 PBD binding of FITC phosphopeptide, fluorescence polarization | Potency, µM, without a hit: max response, negative = inhibition, actives largely listed as inhibitors | hit rate 2.8% among 360,000 | AID 720504; further: potency means the concentration at half of the fitted maximal effect; series mostly up to about 57 µM; on the % scale 0 is the no-effect control and ±100 the full control effect; nearly all actives have a fitted effect of over 65% in size
# VDR inhibitor: vitamin D3 receptor (human) inhibition | P11473 | VDR-SRC2-3 peptide fluorescence polarization, 2 h | Potency, µM, for the others: max response, negative = inhibition, usual class: inhibitors | hit rate 0.93% among 400,000 | AID 504847; further: potency means the concentration at half of the fitted maximal effect; on the % scale 0 is the no-effect control and ±100 the full control effect
#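 Reagent solutions, kept cold and dark, are dispensed first; compounds are then pinned in at 23 nl, plates briefly spun, and incubated 2 h at ambient temperature. Inhibition of VDR–SRC2-3 peptide binding is read by fluorescence polarization.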
# PI5P4K alpha inh: blocks human PI5P4K alpha kinase activity. PI5P4Kalpha enzyme, ADP-Glo luminescence, 60 min; active compounds read low. max response, %. hit rate 1.2% among 330,000; active means max response of -50% or lower; inconclusive means between -30% and -50%; inactive means -30% or higher; further: value at the top dose of about 77 µM; on the % scale 0 is the no-effect control and ±100 the full control effect
# Target sequence (P48426 whole entry, looked up): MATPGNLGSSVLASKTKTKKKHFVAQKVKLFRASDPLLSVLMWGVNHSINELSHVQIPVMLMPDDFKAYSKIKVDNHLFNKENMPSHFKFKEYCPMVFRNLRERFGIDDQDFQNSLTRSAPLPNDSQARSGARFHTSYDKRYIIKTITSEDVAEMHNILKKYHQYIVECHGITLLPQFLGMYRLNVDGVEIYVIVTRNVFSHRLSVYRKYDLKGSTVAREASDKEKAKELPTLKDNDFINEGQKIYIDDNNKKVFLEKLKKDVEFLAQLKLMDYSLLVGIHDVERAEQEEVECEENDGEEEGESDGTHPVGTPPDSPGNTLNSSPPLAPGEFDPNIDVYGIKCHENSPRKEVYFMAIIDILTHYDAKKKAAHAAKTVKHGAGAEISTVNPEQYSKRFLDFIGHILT
#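 ADP-Glo luminescence end-point read after a 60 min room-temperature kinase reaction of PI5P4Kalpha plus substrate, initiated with ATP at 5 microM final. Buffer: 0.038 M HEPES pH 7.4, EGTA, 0.1% CHAPS, 5% DMSO.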
# GCN5L2 inh: GCN5L2 (KAT2A) acetyltransferase inhibition. Q92830. GCN5L2 HAT assay, ThioGlo1 CoA-SH fluorescence. Potency, µM (titrated, usually from 58.9 µM), for the others: top-dose activity change, negative = inhibition, most hits filed as inhibitors. hit rate 0.21% among 390,000; further: potency means the concentration at half of the fitted maximal effect; on the % scale 0 is the no-effect control and ±100 the full control effect
#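 Free CoA generated was detected with ThioGlo1 (50uM) fluorescence at Ex340nm/Em540nm, read immediately and after 20 min at room temperature. Enzyme, 20 nM in HEPES pH 7.5 buffer, saw compounds 15 min before adding 75uM H3(1-25) peptide and 70uM acetyl-CoA.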
# * marks the source's active call; other numbers are inactive results; ? = inconclusive; · = no result shown. Unless noted, the call rests on the fitted dose curve; in most records, active means well fitted curve in the direction sought with a large enough effect; inconclusive means small, poorly fitted or top-dose-only effect, or another doubt; inactive means no such curve, though single readings can be large; an effect the other way counts as inactive or inconclusive.
SMILES,Rango complex inh,Rango release inh,PLK1 PBD inh,VDR inhibitor,PI5P4K alpha inh,GCN5L2 inh
CCC(=O)Nc1ccc(NC(=S)NC(=O)c2cc3ccccc3o2)cc1,-4.1%,19.0%,?,?,-17.7,3.8%
CSc1ncc(Cl)c(C(=O)Nc2ccc(S(=O)(=O)N3CCC(C)CC3)cc2)n1,·,·,·,15.3%,·,-8.0%
COc1ccc(C(=S)N2CCN(c3cccc(Cl)c3)CC2)c(OC)c1,0.9%,-4.4%,11.9µM*,?,-4.6,-2.7%
O=C(c1ccc(F)cc1F)N1CCCC(c2nc(-c3ccc(F)cc3)no2)C1 (stereo not drawn),1.1%,12.9%,-11.0%,23.4%,4.9,-4.0%
COc1cccc(F)c1C(C[N+](=O)[O-])c1c(N)n(C)c(=O)n(C)c1=O (stereo not drawn),-5.1%,1.7%,-1.8%,79.4µM*,-1.9,-26.7%
COCc1nnc(NC(=O)CCCOc2ccccc2OC)s1,4.0%,-5.4%,26.7µM*,-17.4%,-16.9,-0.9%
O=c1[nH]c(/C=C\c2ccc(O)c(O)c2)nc(O)c1[N+](=O)[O-],2.2%,7.3%,-6.0%,-9.3%,-80.1*,19.2%
O=C(CSc1cccc2cccnc12)OCC(=O)c1ccc(Br)cc1,3.0%,-11.3%,-3.0%,13.7%,1.1,-14.3%
CC(=O)Nc1c(C)nn(-c2ccccc2)c1N1CCC(C(=O)NCc2ccc(Cl)cc2)CC1,·,·,·,-1.4%,·,15.5%
COC(=O)c1cccc(C(=O)Nc2ccc(F)cc2)n1,1.5%,-14.9%,-6.4%,2.9%,·,15.8µM*
O=S(=O)(Nc1nnc(C2CC2)s1)c1ccccc1,-1.3%,10.7%,?,3.8%,2.9,?
CCC(CC)c1nnc(NC(=O)CCS(=O)(=O)Cc2ccccc2)s1,0.8%,-7.0%,23.8µM*,-5.6%,4.4,-9.0%
Cc1ccc(S(=O)(=O)NC(C)C(=O)Nc2cccc([N+](=O)[O-])c2)cc1 (stereo not drawn),4.5%,12.9%,-6.5%,-2.3%,-8.9,-7.6%
CCc1cccc(C)c1NC(=O)CN1CCCN(Cc2ccccc2Cl)S1(=O)=O,·,·,·,-9.3%,·,-4.4%
CCCCCCCCc1ccc(-c2ccc(C(=O)O)cc2)cc1,·,·,·,3.4%,·,20µM*
C#CCOc1ccc(/C=C2/C(=O)N(c3cccc(C(=O)O)c3)N=C2C)cc1OC,0.5%,-8.7%,1.89µM*,?,-18.8,-10.3%
CC1CCC(C(C)C)[C@H](O)C1 (stereo partly drawn),·,·,·,9.9%,·,-9.1%
CCc1cccc(Nc2cc(C)nc3ncnn23)c1,1.5%,-4.4%,23.8µM*,-27.6%,-7.3,0.1%
Cc1cccc(C)c1-n1nnnc1C1(C)CCC(=O)N1CCCn1ccnc1 (stereo not drawn),·,·,-12.7%,·,-8.0,·
COC(=O)c1nc(NC(C)=O)n[nH]1,·,·,·,·,·,-10.3%
CCCCCCc1cc2cc(C(=O)NC)c(=N)oc2cc1O,?,?,3.36µM*,-2.0%,-8.8,?
CSCC[C@H](NC(=O)COc1cc2c(c3oc(=O)c(C)c(C)c13)CCC(C)(C)O2)C(=O)O,-3.1%,-23.7%,29.9µM*,-20.5%,-8.6,-25.2%
COc1ccc(NC(=O)Cc2ccccc2)cn1,-2.1%,2.3%,?,-2.3%,-8.2,-1.1%
O=C(OCCC12CC3CC(CC(C3)C1)C2)c1ccc(NCc2cc(O)ccc2O)cc1,1.7%,-14.5%,-13.7%,-0.3%,-59.1*,·
CC(=O)Nc1ccc(C(=O)CSc2nnc3cc(C)c4ccccc4n23)cc1,·,·,·,13.2%,·,1.1%
SMILES,Rango complex inh,Rango release inh,PLK1 PBD inh,VDR inhibitor,PI5P4K alpha inh,GCN5L2 inh
COc1ccccc1N1CCN(C(CNC(=O)C(=O)NCCc2ccccc2)c2cccnc2)CC1 (stereo not drawn),·,·,·,1.3%,·,0.9%
O=C(O)c1cc(N=Cc2c(O)c3ccccc3oc2=O)ccc1O,?,?,?,-10.9%,-65.3*,0.7%
CC1CCCCC1NC(=O)/C(C#N)=C/c1ccc2c(c1)OCCO2 (stereo not drawn),-0.1%,-40.6%,26.7µM*,-18.6%,5.2,-13.8%
CCOc1c(Cl)cc(C(=O)N(Cc2ccc(N(C)C)cc2)Cc2ccco2)cc1Cl,·,·,·,14.0%,·,-9.8%
COc1ccc(N(Cc2nnc3n2CCCCC3)C(=O)Nc2cccc(C)c2)cc1Cl,·,·,·,-3.7%,·,-18.5%
Cc1ccc(NC(c2cccc(Cl)c2)c2nnc(-c3ccccc3)o2)cc1F (stereo not drawn),·,·,·,3.5%,·,-8.5%
O=C(Oc1c(Br)cc([N+](=O)[O-])cc1Br)c1cccnc1,1.3%,-4.5%,18.9µM*,-9.9%,-15.0,-6.8%
O=c1c2c3nc4ccccc4nc3n(Cc3ccccc3)c2ncn1Cc1ccco1,?,-24.8%,-27.2%,-13.4%,-68.2*,?
CCOC(=O)c1c(NC(=O)C(C)Sc2cn(CCNC(=O)c3c(F)cccc3F)c3ccccc23)sc2c1CCC2 (stereo not drawn),·,·,·,-14.6%,·,-1.5%
O=C(NCCc1ccccc1)N1c2ccccc2Sc2ccccc21,0.3%,4.8%,23.8µM*,?,-5.8,-8.5%
